Screening data as filed in PubChem BioAssay.
Mcl1 Bid PPI: Mcl-1/Bid interaction inhibition; Q07820; TR-FRET Mcl-1/Bid-Dy647 peptide binding, 1536-well; inhibition, % at 21.7 µM; hit rate 0.97% among 220,000; AID 1021;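 active = compounds that cut the binding signal by more than half at the single screening dose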;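 also: His-tagged Mcl-1 with europium anti-His antibody binding Bid BH3 peptide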
14-3-3 Bad inh: disrupts binding of bovine 14-3-3 zeta to phospho-Bad peptide; TR-FRET 14-3-3zeta/Dy647-pBad peptide displacement, 1 h; inhibition, % at 21.7 µM; hit rate 0.71% among 220,000; AID 781;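 active = inhibition above about 70%, limit read from the data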
Target sequence (P63103 whole entry, looked up): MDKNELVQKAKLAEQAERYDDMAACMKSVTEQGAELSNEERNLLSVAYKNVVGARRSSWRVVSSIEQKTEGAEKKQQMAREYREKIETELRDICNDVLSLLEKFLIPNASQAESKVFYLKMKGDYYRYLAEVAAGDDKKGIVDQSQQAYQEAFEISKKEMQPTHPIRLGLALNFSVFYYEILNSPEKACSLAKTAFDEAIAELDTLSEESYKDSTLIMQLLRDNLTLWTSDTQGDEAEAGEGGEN
Mcl1 Noxa PPI: disrupts binding of human Mcl-1 to Noxa peptide. Q07820. TR-FRET Mcl-1/Noxa peptide binding, 2 h. inhibition, % at 21.7 µM. hit rate 1.5% among 220,000. AID 1022;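 active = compounds that cut the protein-peptide binding signal by more than 50% relative to plate controls in a single-dose test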;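 also: His-tagged Mcl-1 with rhodamine Noxa BH3 peptide and terbium anti-His antibody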
p47phox inh: p47phox (human) inhibition | P14598 | p47phox/p22phox peptide binding, fluorescence polarization, 2 h | inhibition, % at 24.7 µM | hit rate 0.53% among 220,000 | AID 1274
Target sequence (P14598 whole entry, looked up): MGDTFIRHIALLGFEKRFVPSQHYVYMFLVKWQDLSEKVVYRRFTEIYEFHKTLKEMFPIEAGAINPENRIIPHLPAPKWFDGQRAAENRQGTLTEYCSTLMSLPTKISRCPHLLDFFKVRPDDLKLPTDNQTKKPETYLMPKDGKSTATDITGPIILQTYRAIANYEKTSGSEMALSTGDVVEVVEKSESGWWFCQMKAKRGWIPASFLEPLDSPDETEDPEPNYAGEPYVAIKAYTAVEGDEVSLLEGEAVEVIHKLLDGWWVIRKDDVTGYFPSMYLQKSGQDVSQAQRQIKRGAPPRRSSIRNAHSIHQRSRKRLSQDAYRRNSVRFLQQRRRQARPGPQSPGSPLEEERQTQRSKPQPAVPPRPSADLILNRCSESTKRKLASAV
Mcl-1 Bim block: inhibitors of Bim-Mcl-1 interaction, human | Q07820 | Bead-based flow cytometry, Bim peptide-Mcl-1 binding | inhibition, % at 10 µM | hit rate 0.1% among 190,000; in the data active = inhibition above about 40%
eIF4E 4G PPI: blocks eIF4E binding to eIF4G. TR-FRET eIF4E-eIF4GI(517-606) binding, 2 h. hit rate 0.37% among 220,000. inhibition, % at 21.7 µM. P63073+Q04637
Of the large screens only hits and unclear results are named; the others gave an inactive call; [ ] = another dose, or the depositor's remark. A selection: hits, their analogues and other compounds. The true share with any hit is near 3.4%.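 The calls were made as follows, unless noted: active = inhibition above about 30% (limit read from the data); inactive = the rest.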

Cc1ccc(NC(=O)CN2C(=O)S/C(=C\c3cc(C)n(-c4ccc(C(=O)O)cc4)c3C)C2=O)cc1	none
CCOC(=O)CC1CCCCN1Cc1cn(C)nc1-c1ccc2c(c1)OCCO2 (stereo not given)	none
Cc1ccc(-c2cc(C(=O)OCC(=O)N(C)C3CCS(=O)(=O)C3)c3ccccc3n2)c(C)c1 (stereo not given)	none
O=C1NN(c2ccccc2)C(=O)/C1=C\c1ccc(-c2cc([N+](=O)[O-])ccc2O)o1	Mcl1 Noxa PPI 87
CC(=O)N1C(C)(C)CC(=NOC(=O)c2ccc(C)cc2)CC1(C)C	none
COCCCNC(=O)c1cc2c(=O)n3cc(C)ccc3nc2nc1NCC1CCCO1 (stereo not given)	Mcl1 Bid PPI 66
Cn1ncc([N+](=O)[O-])c1C(=O)n1nnc2ccccc21	none
O=C(Nc1ccc2[nH]c(=S)sc2c1)Nc1ccccc1F	Mcl1 Noxa PPI 55 (no result: Mcl-1 Bim block)
O=c1c2cnn(-c3ccccc3)c2nc(-c2cccs2)n1-c1cccc(Cl)c1	Mcl1 Bid PPI 79
Cc1ccc(C2C(C#N)=C(N)Oc3c2sc2ccccc32)o1 (stereo not given)	Mcl1 Noxa PPI 74
COc1ccc(-n2c(SCC3CNC(=O)O3)nnc2-c2ccc(Cl)cc2)cc1 (stereo not given)	none
COc1ccc(Cn2c(=O)[nH]c3cc(C(=O)NCc4ccc5c(c4)OCO5)ccc3c2=O)cc1	Mcl1 Bid PPI 56
CC(C)C(NC(=O)c1ccccc1F)C(=O)Nc1nccs1 (stereo not given)	none
Clc1ccc(-n2nnnc2-c2cnc(-c3ccncc3)nc2-c2cccs2)cc1	none
COC(=O)c1c(NC(=O)COC(=O)c2ccc(NC(=O)CC#N)cc2)sc2c1CCCCC2	Mcl1 Noxa PPI 67
COC(=O)Nc1ccc(S(=O)(=O)NCc2ccccn2)cc1	Mcl1 Noxa PPI 82
O=C(CSc1nnc(Cc2ccccc2)n1C1CCCCC1)N1CCOCC1	p47phox inh 98
CC1CCCCC1NCC#CCOc1ccc(Cl)cc1 (stereo not given)	none
N/C(=N\N=C\c1cccs1)SC1CC(=O)N(c2cccc([N+](=O)[O-])c2)C1=O (stereo not given)	14-3-3 Bad inh 82
Cc1ccc(CCN2CC(C(=O)NCCCN3CCCCCC3)CC2=O)cc1 (stereo not given)	p47phox inh 38
N#CC1=C(N)C2=C(N3CCCCC3)CCCC2C1(C#N)C#N (stereo not given)	none
CSc1nnc(-c2ccccc2)c(-c2ccccc2)n1	none (no result: Mcl-1 Bim block)
CSc1nsc(/C=C/Nc2ccc(O)cc2C)c1C#N	Mcl1 Noxa PPI 55
CC(=O)c1ccc(-n2c(CCC(=O)O)ccc2-c2cccs2)cc1	Mcl1 Noxa PPI 69
Cc1[nH]n(-c2ccccc2)c(=O)c1N=Nc1ccc2c(c1)OCO2	none
CC(C)(C)C(=O)Cn1ncc(Cl)c(Cl)c1=O	none
COc1ccc(C(=O)N/N=C(\C)c2ccc3c(c2)C2C=CCC2C(c2ccccc2)N3)cc1 (stereo not given)	none
O=C(c1ccncc1)N1CCN(C2CCC(c3ccccc3)CC2)CC1 (stereo not given)	none (no result: Mcl-1 Bim block)
COc1ccc(N2CCC(CNC(=S)Nc3cc(C)cc(C)c3)C2)cc1 (stereo not given)	none (no result: Mcl-1 Bim block)
CC1(c2ccccc2)CC(C)(C)N2C(=O)C3(C(C#N)=C(N)Oc4cc(O)ccc43)c3cccc1c32 (stereo not given)	Mcl1 Bid PPI 61
COc1ccc(C(=O)N(Cc2ccco2)Cc2cccs2)c(O)c1	none
C=CCNC(=S)NNC(=O)c1cc(O)ccc1O	none
O=C(/C=C/c1ccc(Br)cc1)c1ccco1	none
CC(C)C(=O)NC(=S)Nc1sc2c(c1C(N)=O)CCCC2	Mcl1 Noxa PPI 64
O=C(O)CSc1nnc(-c2ccc(S(=O)(=O)N3CCCC3)cc2)n1Cc1ccco1	14-3-3 Bad inh 85
Cc1cnc(C(=O)Nc2ccc(N3CCCCC3)cc2)cn1	none
CC(C)CC1NC(=O)N(CC(=O)c2ccc3c(c2)OCCO3)C1=O (stereo not given)	Mcl1 Noxa PPI 98
Cc1cc(NC(=O)c2cc(-c3cccs3)on2)no1	none
COc1cc(NS(=O)(=O)c2ccc(NC(=S)NC(=O)c3sc4ccccc4c3Cl)cc2)nc(OC)n1	Mcl1 Bid PPI 66, Mcl1 Noxa PPI 69
C=CCN=c1scc(-c2ccco2)n1/N=C/c1ccc(O)c(O)c1O	Mcl1 Noxa PPI 84 (no result: Mcl-1 Bim block)
COc1cc(/C=C/C(=O)OCC(=O)NC(=O)NC(C)C)cc(S(=O)(=O)N2CCc3ccccc32)c1OC	none
NS(=O)(=O)c1ccc(CNC(=O)c2cc(-c3ccccn3)nc3ccc(Cl)cc23)cc1	Mcl1 Noxa PPI 54
Cc1ccc(C)c(NC(=O)C(Sc2ncnc3ccccc23)c2ccccc2)c1 (stereo not given)	none
Cn1c(=O)c2[nH]c(-c3ccccc3O)nc2n(C)c1=O	Mcl1 Noxa PPI 59
CCOc1ccc(C(=O)Nc2ccc(-c3nc4ccccc4[nH]3)cc2)cc1[N+](=O)[O-]	Mcl1 Bid PPI 55, Mcl1 Noxa PPI 58
CCOc1ccccc1N1CCN(Cc2ccc(Br)s2)CC1	14-3-3 Bad inh 76
NC(=O)CSc1nnc(-c2ccc(S(=O)(=O)N3CCCC3)cc2)n1Cc1ccco1	none
Cc1ccc(-c2nnc(-c3ccc4c(c3)OCO4)o2)cc1	p47phox inh 130.6
Cc1ccc(OCc2csc(N)n2)cc1	none
O=c1[nH]c(C2CCN(S(=O)(=O)c3ccccc3)CC2)nc2c1nnn2Cc1ccccc1	none
O=C1/C(=C\c2cccnc2)Sc2ccccc21	none
COc1cc(NC(=O)c2cc(C)on2)cc(C(=O)Nc2cccc(C(F)(F)F)c2)c1	p47phox inh 42.9 (no result: Mcl-1 Bim block)
O=C(O/N=C1/CCCc2occc21)c1ccc(Cl)cc1Cl	none (no result: Mcl-1 Bim block)
O=C(C1=C(O)C(=O)N(CCc2ccccc2)C1c1cccs1)c1ccco1 (stereo not given)	none
O=C(CSc1nnc(-c2ccco2)c(-c2ccco2)n1)Nc1ccccc1	Mcl1 Noxa PPI 90
COc1ccccc1NC(=S)NCCSc1ccc(Cl)cc1	eIF4E 4G PPI 33
N#C/C(=C\c1ccccn1)c1nc2ccccc2s1	none
COc1cc(/C=C2\SC(=S)N(CC(=O)NC3=NCCS3)C2=O)cc(OC)c1OC	none
NCCCC[C@H](NC(=O)C1CCNCC1)c1nnc(CN)o1	Mcl1 Bid PPI 90
Fc1cccc(NC(=S)Nc2cccnc2)c1	none
Cc1ccc2[nH]c3c(c2c1)CN(C(=O)CN1c2ccc(F)cc2CCC1C)CC3 (stereo not given)	p47phox inh 196
COc1cc(C=O)ccc1Oc1nc(Nc2ccc(F)cc2F)nc(N2CCOCC2)n1	none
NC(=O)CC1C(=O)N(c2ccc(F)cc2)C(=O)N1NC(=O)CCc1ccccc1 (stereo not given)	none
Cc1noc(C)c1COc1ccc(C(=O)Nc2cccnc2)cc1	14-3-3 Bad inh 78.7, Mcl1 Noxa PPI 53.3
CCc1n[nH]c(=S)n1/N=C/c1cc(OC)cc([N+](=O)[O-])c1O	Mcl1 Noxa PPI 78
COc1cc(C=C(C(C)=O)C(C)=O)ccc1O	none
CC1(C)OC(=O)N(CCc2ccccc2)C1(C)O (stereo not given)	none
O=C(N=C1N=C2C=CC(Br)=CN2Cc2ccccc21)c1ccc([N+](=O)[O-])cc1[N+](=O)[O-]	none (no result: Mcl-1 Bim block)
O=c1[nH]nc(-c2ccc(F)cc2)cc1Cc1ccc(F)cc1	p47phox inh 37 (no result: Mcl-1 Bim block)
Cc1ccc2oc(-c3ccc(C)c(NC(=S)NC(=O)c4cccs4)c3)nc2c1	Mcl1 Bid PPI 52.8
COc1ccc2nc(SCC(=O)Nc3c(C)cccc3C)[nH]c2c1	none
CC(=O)Cc1nsc(NC(=O)c2ccc(-c3cccc(Cl)c3)o2)n1	none
COc1ccc(OC)c(-c2c3cc(O)c(=O)cc-3oc3cc(O)c(O)cc23)c1	14-3-3 Bad inh 75[fluorescence artefact?], Mcl1 Noxa PPI 91, eIF4E 4G PPI 51[fluorescence artefact?]
